# Measurements published in the supplement of paper PMC8728848.
# About 410 targets per protein were measured; listed, in parts, are those with the strongest signals and a random draw of the rest.
# B1: Gal 3 (Homo sapiens), P17931 (protein)
# chain: MADNFSLHDALSGSGNPNPQGWPGAWGNQPAGAGGYPGASYPGAYPGQAPPGAYPGQAPPGAYHGAPGAYPGAPAPGVYPGPPSGPGAYPSSGQPSAPGAYPATGPYGAPAGPLIVPYNLPLPGGVVPRMLITILGTVKPNANILDFQRGNDVAFHFNPRFNENNRRVIVCNTKLDNNWGREESQSVFPFESGKPFKIQVLVEPDHFKVAVNDAHLLQYNHRVKKLNEISKLGISGDIDLTSASYTMI
# Key:
# Assay in all cases: glycan array binding signal (z-score within array); higher = stronger binding
# Details in all cases: glycan notation: IUPAC condensed, linker removed; mutation: R186S
# [1] = target: Fuc(a1-2)Gal(b1-3)GalNAc(b1-4)[Neu5Ac(a2-3)]Gal(b1-4)Glc
# Procedure, shortened: (§1)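 Glycan array data were curated from 3228 arrays in the Consortium for Functional Glycomics database and kept only where the protein sequence was available. Glycan names were converted to IUPAC-condensed notation, and columns mapping to the same glycan were averaged. The binding signal is a within-array Z-score, averaged across arrays of the same protein sequence at different concentrations or buffers and across linkers. Negative Z-scores can be read as non-binding.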
# [2] = target: Fuc(a1-2)Gal(b1-4)[Fuc(a1-3)]GlcNAc(b1-2)Man(a1-3)[Fuc(a1-2)Gal(b1-4)[Fuc(a1-3)]GlcNAc(b1-2)Man(a1-6)]Man(b1-4)GlcNAc(b1-4)GlcNAc
# Procedure, shortened: as §1
# [3] = target: Fuc(a1-2)Gal(b1-4)[Fuc(a1-3)]GlcNAc(b1-3)Gal(b1-4)[Fuc(a1-3)]GlcNAc(b1-3)Gal(b1-4)[Fuc(a1-3)]GlcNAc
# Procedure, shortened: as §1
# [4] = target: Fuc(a1-2)[Gal(a1-3)]Gal(b1-3)GlcNAc(b1-2)Man(a1-3)[Fuc(a1-2)[Gal(a1-3)]Gal(b1-3)GlcNAc(b1-2)Man(a1-6)]Man(b1-4)GlcNAc(b1-4)GlcNAc
# Procedure, shortened: as §1
# [5] = target: Fuc(a1-2)[Gal(a1-3)]Gal(b1-4)GlcNAc(b1-2)Man(a1-3)[Fuc(a1-2)[Gal(a1-3)]Gal(b1-4)GlcNAc(b1-2)Man(a1-6)]Man(b1-4)GlcNAc(b1-4)GlcNAc
# Procedure, shortened: as §1
# [6] = target: Fuc(a1-2)[GalNAc(a1-3)]Gal(b1-3)GlcNAc(b1-2)Man(a1-3)[Fuc(a1-2)[GalNAc(a1-3)]Gal(b1-3)GlcNAc(b1-2)Man(a1-6)]Man(b1-4)GlcNAc(b1-4)GlcNAc
# Procedure, shortened: as §1
# [7] = target: Fuc(a1-3)[Gal(b1-4)]GlcNAc(b1-2)Man(a1-3)[Fuc(a1-3)[Gal(b1-4)]GlcNAc(b1-2)Man(a1-6)]Man(b1-4)GlcNAc(b1-4)GlcNAc
# Procedure, shortened: as §1
# Fuc(b1-3)GlcNAc = target: Fuc(b1-3)GlcNAc
# Procedure, shortened: as §1
# [8] = target: Gal(a1-3)Gal(b1-4)[Fuc(a1-3)]GlcNAc(b1-2)Man(a1-3)[Gal(a1-3)Gal(b1-4)[Fuc(a1-3)]GlcNAc(b1-2)Man(a1-6)]Man(b1-4)GlcNAc(b1-4)GlcNAc
# Procedure, shortened: as §1
# [9] = target: Gal(b1-3)GlcNAc(b1-3)GalNAc
# Procedure, shortened: as §1
# [10] = target: Gal(b1-3)[Fuc(a1-4)]GlcNAc(b1-2)Man(a1-3)[Gal(b1-3)[Fuc(a1-4)]GlcNAc(b1-2)Man(a1-6)]Man(b1-4)GlcNAc(b1-4)GlcNAc
# Procedure, shortened: as §1
# [11] = target: Gal(b1-3)[Neu5Ac(a2-6)]GalNAc
# Procedure, shortened: as §1
# [12] = target: Gal(b1-4)GlcNAc(b1-2)Man(a1-3)[Gal(b1-4)GlcNAc(b1-2)Man(a1-6)]Man(b1-4)GlcNAc(b1-4)[Fuc(a1-6)]GlcNAc
# Procedure, shortened: as §1
# [13] = target: Gal(b1-4)GlcNAc(b1-2)Man(a1-6)[Man(a1-3)]Man(b1-4)GlcNAc(b1-4)GlcNAc
# Procedure, shortened: as §1
# [14] = target: Gal(b1-4)GlcNAc(b1-2)[Gal(b1-4)GlcNAc(b1-4)]Man(a1-3)[Gal(b1-4)GlcNAc(b1-2)Man(a1-6)]Man(b1-4)GlcNAc(b1-4)GlcNAc
# Procedure, shortened: as §1
# [15] = target: Gal(b1-4)GlcNAc(b1-3)Gal(b1-3)GlcNAc
# Procedure, shortened: as §1
# [16] = target: GalNAc(b1-4)GlcNAc(b1-2)Man(a1-3)[GalNAc(b1-4)GlcNAc(b1-2)Man(a1-6)]Man(b1-4)GlcNAc(b1-4)GlcNAc
# Procedure, shortened: as §1
# Glc(a1-6)Glc(a1-6)Glc = target: Glc(a1-6)Glc(a1-6)Glc
# Procedure, shortened: as §1
# GlcA(b1-6)Gal = target: GlcA(b1-6)Gal
# Procedure, shortened: as §1
# [17] = target: GlcNAc(a1-4)Gal(b1-4)GlcNAc(b1-3)Gal(b1-4)Glc
# Procedure, shortened: as §1
# [18] = target: GlcNAc(b1-2)Man(a1-3)[GlcNAc(b1-2)Man(a1-6)]Man(b1-4)GlcNAc(b1-4)[Fuc(a1-6)]GlcNAc
# Procedure, shortened: as §1
# GlcNAc(b1-3)Gal = target: GlcNAc(b1-3)Gal
# Procedure, shortened: as §1
# GlcNAc(b1-3)Gal(b1-4)Glc = target: GlcNAc(b1-3)Gal(b1-4)Glc
# Procedure, shortened: as §1
# [19] = target: GlcNAc(b1-6)Gal(b1-4)GlcNAc
# Procedure, shortened: as §1
# GlcNAc(b1-6)GalNAc = target: GlcNAc(b1-6)GalNAc
# Procedure, shortened: as §1
# Kdn(a2-3)Gal(b1-4)Glc = target: Kdn(a2-3)Gal(b1-4)Glc
# Procedure, shortened: as §1
# Kdn(a2-6)Gal(b1-4)GlcNAc = target: Kdn(a2-6)Gal(b1-4)GlcNAc
# Procedure, shortened: as §1
# [20] = target: Man(a1-2)Man(a1-2)Man(a1-3)Man
# Procedure, shortened: as §1
# Man(a1-2)Man(a1-3)Man = target: Man(a1-2)Man(a1-3)Man
# Procedure, shortened: as §1
# [21] = target: Neu5Ac(a2-3)Gal(b1-3)GalNAc(b1-3)Gal(a1-4)Gal(b1-4)Glc
# Procedure, shortened: as §1
binder,measurement,setting,value
B1,glycan array binding signal (z-score),[1],-0.057
same,glycan array binding signal (z-score),[2],0.064
same,glycan array binding signal (z-score),[3],-0.032
same,glycan array binding signal (z-score),[4],19.8
same,glycan array binding signal (z-score),[5],0.619
same,glycan array binding signal (z-score),[6],0.242
same,glycan array binding signal (z-score),[7],0.045
same,glycan array binding signal (z-score),Fuc(b1-3)GlcNAc,-0.041
same,glycan array binding signal (z-score),[8],-0.061
same,glycan array binding signal (z-score),[9],-0.079
same,glycan array binding signal (z-score),[10],0.028
same,glycan array binding signal (z-score),[11],-0.068
same,glycan array binding signal (z-score),[12],-0.086
same,glycan array binding signal (z-score),[13],-0.047
same,glycan array binding signal (z-score),[14],-0.042
same,glycan array binding signal (z-score),[15],-0.007
same,glycan array binding signal (z-score),[16],-0.023
same,glycan array binding signal (z-score),Glc(a1-6)Glc(a1-6)Glc,-0.051
same,glycan array binding signal (z-score),GlcA(b1-6)Gal,-0.057
same,glycan array binding signal (z-score),[17],-0.057
same,glycan array binding signal (z-score),[18],-0.012
same,glycan array binding signal (z-score),GlcNAc(b1-3)Gal,-0.059
same,glycan array binding signal (z-score),GlcNAc(b1-3)Gal(b1-4)Glc,-0.053
same,glycan array binding signal (z-score),[19],-0.076
same,glycan array binding signal (z-score),GlcNAc(b1-6)GalNAc,-0.058
same,glycan array binding signal (z-score),Kdn(a2-3)Gal(b1-4)Glc,-0.004
same,glycan array binding signal (z-score),Kdn(a2-6)Gal(b1-4)GlcNAc,-0.071
same,glycan array binding signal (z-score),[20],-0.067
same,glycan array binding signal (z-score),Man(a1-2)Man(a1-3)Man,-0.024
same,glycan array binding signal (z-score),[21],0.003
